The results in this text go back to PubChem BioAssay (Tox21).

Values joined by “and” are separate entries in the source; they are usually repeats but may differ in a detail not shown here. Equal values may be shown once. Inconclusive results are not listed. Active and inactive are the calls of the source. Unless noted, calls come from the whole dose curve; as a rule, active = well fitted curve in the direction sought with a large enough effect in the repeat runs; inconclusive = weak or mixed curves; inactive = no such curve, though single readings can be large; an effect the other way counts as inactive or inconclusive.

For test [1], the target named is Peroxisome proliferator-activated receptor delta (Homo sapiens) (UniProt Q03181). Description: qHTS assay to identify small molecule agonists of the peroxisome proliferator-activated receptor delta (PPARd) signaling pathway (AID 743212; calls by dose curve). The procedure, abridged:
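Cells expressing a UAS-driven beta-lactamase reporter (PPARd-bla HEK293H) were given test compounds after a 5 h settle and kept at 37 C. Reporter activity was then measured as FRET fluorescence using LiveBLAzer B/G substrate.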

The nature of test [2]: qHTS assay to identify small molecule antagonists of the peroxisome proliferator-activated receptor delta (PPARd) signaling pathway - cell viability counter screen (AID 743213). Note: nearly all actives have a fitted effect of over 50% in size. In outline:
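Agonist-stimulated (L165041, 300 nM final) HEK293H PPARd UAS-bla cells are exposed to compounds for 17 h at 37 C, and ATP-based luminescence (CellTiter-Glo) from the same wells reports cytotoxicity.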

The target in test [3] is Bile acid receptor (Homo sapiens) (UniProt Q96RI1). Description: qHTS assay to identify small molecule antagonists of the farnesoid-X-receptor (FXR) signaling pathway (AID 743217; active = well fitted inhibition curve with a large enough effect in the signal ratio in the repeat runs, not every such curve was filed as active; the % refers to the signal ratio). The procedure, abridged:
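FRET fluorescence after 2 h room-temperature LiveBLAzer loading gives the readout. Prior step: FXR-bla HEK 293T cells, seeded and incubated 5 h, received test compounds plus 50 uM final CDCA for 16 h at 37 °C.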
Background: Quantitative high-throughput screening tests each substance at several concentrations.

Test [4] in a line: qHTS assay to identify small molecule agonists of the farnesoid-X-receptor (FXR) signaling pathway - cell viability counter screen (AID 743218). Note: nearly all actives have a fitted effect of over 45% in size. In outline:
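Readout: CellTiter-Glo luminescence, 30 min RT, multiplexed after the FXR-bla FRET reading. HEK 293T FXR-UAS-bla cells received compound 5 h post-plating and were incubated 16 h at 37 C.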

The target in test [5] is Bile acid receptor (Homo sapiens) (UniProt Q96RI1). Description: qHTS assay to identify small molecule agonists of the farnesoid-X-receptor (FXR) signaling pathway (AID 743220; active = well fitted activation curve with a large enough effect in the signal ratio in the repeat runs, not every such curve was filed as active; the % refers to the signal ratio). The procedure, abridged:
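FXR-UAS-bla HEK 293T cells carrying a UAS-driven beta-lactamase reporter were plated for 5 h at 37C/5% CO2, then exposed to DMSO-dissolved Tox21 10K compounds for 16 h at 37C. A LiveBLAzer B/G FRET substrate was loaded for 2 h at room temperature before fluorescence reading.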

Test [6] is described as follows: qHTS assay to identify small molecule antagonists of the farnesoid-X-receptor (FXR) signaling pathway - cell viability counter screen (AID 743221; active = well fitted cell-killing curve with a large enough effect in the repeat runs, not every such curve was filed as active; note: nearly all actives have a fitted effect of over 50% in size). In outline: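 CellTiter-Glo, 30 min RT, luminescence; same wells as the LiveBLAzer FRET read. Cells: FXR-UAS-bla HEK 293T. Treatment: compound with chenodeoxycholic acid 50 uM final, 16 h at 37 C.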
Test [7] deals with Vitamin D3 receptor (Homo sapiens) (UniProt P11473). Description: qHTS assay to identify small molecule agonists of the vitamin D receptor (VDR) signaling pathway (AID 743222; calls by dose curve). The procedure, abridged:
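Following 4 h attachment at 37C, VDR-bla cells (2,000 per well) received DMSO-dissolved compounds or controls. After 16 h incubation, LiveBLAzer B/G FRET substrate was added and fluorescence read 2 h later at room temperature.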

A short description of test [8]: qHTS assay to identify small molecule agonists of the vitamin D receptor (VDR) signaling pathway - cell viability counter screen (AID 743224). Note: series mostly up to about 63 µM; nearly all actives have a fitted effect of over 50% in size. In outline: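 In parallel with the bla FRET readout, cytotoxicity toward VDR-bla cells after 16 h compound exposure was assessed by CellTiter-Glo, with luminescence recorded after a 30 min room-temperature incubation.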
Test [9] in a line: qHTS assay to identify small molecule antagonists of the vitamin D receptor (VDR) signaling pathway - cell viability counter screen (AID 743225). Note: nearly all actives have a fitted effect of over 50% in size. In outline: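 Cytotoxicity toward the VDR-bla HEK 293T line was scored by ATP-based CellTiter-Glo luminescence, read in the wells already used for the beta-lactamase readout after 16 h compound treatment under 3 nM 1-alpha,25-dihydroxyvitamin D3 stimulation.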

Test [10] in a line: qHTS assay to identify small molecule agonists of the NFkB signaling pathway - cell viability counter screen (AID 1159515; calls by dose curve; note: nearly all actives have a fitted effect of over 55% in size; note: potency is the fitted concentration of half-maximal effect). The procedure, abridged:
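Plate 2,000 NFkB-bla ME-180 cells/well; incubate overnight. Add compounds, 5 hr at 37 C. Add FRET substrate, 1.5 hr RT. Add CellTiter-Glo, 30 min RT; read luminescence.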

Test [11] is described as follows: qHTS assay to identify small molecule agonists of the endoplasmic reticulum stress response signaling pathway (AID 1159516; active = well fitted activation curve with a large enough effect in the signal ratio in the repeat runs, not every such curve was filed as active; the % refers to the signal ratio). The procedure, abridged:
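Beta-lactamase expression from the ER stress response element in HeLa reporter cells is quantified with the LiveBLAzer B/G FRET substrate, read at 405 nm excitation after 2 hr at room temperature, following 5 hr compound treatment at 37 C.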

Test [12] is described as follows: qHTS assay to identify small molecule agonists of the endoplasmic reticulum stress response signaling pathway - cell viability counter screen (AID 1159517; calls by dose curve). In outline: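 Cpd-treated ESRE-bla HeLa (5 hr, 37 C) → LiveBLAzer 2 hr RT → CellTiter-Glo 30 min RT → luminescence.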
Test [13] is described as follows: qHTS assay to identify small molecule antagonists of the retinoid-related orphan receptor gamma (ROR-gamma) signaling pathway - cell viability counter screen (AID 1159520). Note: nearly all actives have a fitted effect of over 50% in size. The procedure, abridged: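 Tet-on ROR gamma CHO cells (1,000/well) were plated 4 hr, given compounds in DMSO for 2 hr at 37 C, then induced with 1 uM final doxycycline for 16 hr. Viability was read as ATP by CellTiter-Glo luminescence after 30 min.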

Test [14] has as its target Nuclear receptor ROR-gamma (Homo sapiens) (UniProt P51449). Description: qHTS assay to identify small molecule antagonists of the retinoid-related orphan receptor gamma (ROR-gamma) signaling pathway (AID 1159521; note: nearly all actives have a fitted effect of over 50% in size; note: potency is the fitted concentration of half-maximal effect). In outline:
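Readout: ONE-Glo luciferase luminescence, 30 min at room temperature. System: Tet-on RORγ CHO, RORE-LUC. Sequence: compound 2 h, doxycycline 1 uM final, 16 h at 37 C.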

A short description of test [15]: qHTS assay to identify small molecule agonists of the AP-1 signaling pathway - cell viability counter screen (AID 1159525; calls by dose curve; note: nearly all actives have a fitted effect of over 55% in size). The procedure, abridged: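 Each titration point was normalised to DMSO and tetra n-octyl ammonium bromide controls. The read was Cell Titer Glo luminescence after 30 min at RT, following 5 h compound exposure of ME-180 AP-1-bla cells at 37 °C.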

Test [16] can be described thus: qHTS assay to identify small molecule agonists of the AP-1 signaling pathway (AID 1159526; calls by dose curve).
Test [17] in a line: qHTS assay to identify small molecule agonists of the peroxisome proliferator-activated receptor delta (PPARd) signaling pathway - cell viability counter screen (AID 743211). Note: nearly all actives have a fitted effect of over 55% in size. Note: potency is the fitted concentration of half-maximal effect. In outline:
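Multiplexed format: after the 2 h room-temperature LiveBLAzer B/G FRET step, CellTiter-Glo was added to the same wells. Luminescence after 30 min gave cell viability; compound exposure was 17 h at 37C.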

In test [18] the target is Retinoic acid receptor RXR-alpha (Homo sapiens) (UniProt P19793). The test is described as follows: qHTS assay to identify small molecule agonists of the RXR signaling pathway (AID 1159527; calls by dose curve; note: nearly all actives have a fitted effect of over 35% in size). In outline:
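Reporter activation is measured as beta-lactamase activity via FRET substrate cleavage (emission 460/530 nm) in HEK 293T cells expressing an RXR-alpha-driven bla construct, following 16 hr compound exposure at 37 C.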

Test [19] has as its target Peroxisome proliferator-activated receptor delta (Homo sapiens) (UniProt Q03181). The test is described as follows: qHTS assay to identify small molecule antagonists of the peroxisome proliferator-activated receptor delta (PPARd) signaling pathway (AID 743215; active = well fitted inhibition curve with a large enough effect in the signal ratio in the repeat runs, not every such curve was filed as active; the % refers to the signal ratio; note: series mostly up to about 62 µM). In outline: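 Fluorescence from cleaved LiveBLAzer B/G FRET substrate (2 h, room temperature) reports PPARd-driven beta-lactamase in HEK293H UAS-bla cells. Cells had been treated 17 h at 37 C with compound plus 300 nM final L165041.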

Test [20] deals with Vitamin D3 receptor (Homo sapiens) (UniProt P11473). The test is described as follows: qHTS assay to identify small molecule antagonists of the vitamin D receptor (VDR) signaling pathway (AID 743223; active = well fitted inhibition curve with a large enough effect in the signal ratio in the repeat runs, not every such curve was filed as active; the % refers to the signal ratio). In outline:
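After VDR-bla cells are plated and left 4 h at 37C, DMSO-dissolved compounds and 3 nM (final) calcitriol agonist are added. Incubation continues 16 h at 37C; FRET beta-lactamase substrate then develops 2 h at room temperature.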

Sequence of Bile acid receptor (Homo sapiens) (Q96RI1 whole entry, looked up): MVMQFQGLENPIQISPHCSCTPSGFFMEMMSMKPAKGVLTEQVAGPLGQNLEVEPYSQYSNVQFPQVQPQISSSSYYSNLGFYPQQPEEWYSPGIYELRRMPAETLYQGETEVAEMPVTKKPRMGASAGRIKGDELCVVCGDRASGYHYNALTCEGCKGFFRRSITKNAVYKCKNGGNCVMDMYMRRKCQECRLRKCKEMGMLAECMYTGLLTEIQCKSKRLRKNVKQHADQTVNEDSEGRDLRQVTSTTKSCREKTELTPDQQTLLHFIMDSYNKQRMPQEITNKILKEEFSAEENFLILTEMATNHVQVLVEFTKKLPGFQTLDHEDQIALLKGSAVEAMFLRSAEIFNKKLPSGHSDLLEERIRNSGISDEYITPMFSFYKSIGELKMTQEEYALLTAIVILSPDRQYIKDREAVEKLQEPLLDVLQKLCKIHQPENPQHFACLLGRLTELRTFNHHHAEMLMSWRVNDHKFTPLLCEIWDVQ
Sequence of Vitamin D3 receptor (Homo sapiens) (P11473 whole entry, looked up): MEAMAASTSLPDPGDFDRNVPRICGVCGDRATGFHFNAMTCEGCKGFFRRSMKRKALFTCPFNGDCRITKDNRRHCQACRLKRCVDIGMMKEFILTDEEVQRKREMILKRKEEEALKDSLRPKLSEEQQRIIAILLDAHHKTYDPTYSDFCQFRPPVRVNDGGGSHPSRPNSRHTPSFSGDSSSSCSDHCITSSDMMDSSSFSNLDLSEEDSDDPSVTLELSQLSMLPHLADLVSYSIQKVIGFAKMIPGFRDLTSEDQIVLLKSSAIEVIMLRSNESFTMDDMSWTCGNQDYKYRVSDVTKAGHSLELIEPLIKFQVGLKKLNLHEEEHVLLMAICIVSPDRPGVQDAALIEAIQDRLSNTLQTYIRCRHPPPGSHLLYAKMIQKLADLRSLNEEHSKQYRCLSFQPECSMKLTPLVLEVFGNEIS
Sequence of Peroxisome proliferator-activated receptor delta (Homo sapiens) (Q03181 whole entry, looked up): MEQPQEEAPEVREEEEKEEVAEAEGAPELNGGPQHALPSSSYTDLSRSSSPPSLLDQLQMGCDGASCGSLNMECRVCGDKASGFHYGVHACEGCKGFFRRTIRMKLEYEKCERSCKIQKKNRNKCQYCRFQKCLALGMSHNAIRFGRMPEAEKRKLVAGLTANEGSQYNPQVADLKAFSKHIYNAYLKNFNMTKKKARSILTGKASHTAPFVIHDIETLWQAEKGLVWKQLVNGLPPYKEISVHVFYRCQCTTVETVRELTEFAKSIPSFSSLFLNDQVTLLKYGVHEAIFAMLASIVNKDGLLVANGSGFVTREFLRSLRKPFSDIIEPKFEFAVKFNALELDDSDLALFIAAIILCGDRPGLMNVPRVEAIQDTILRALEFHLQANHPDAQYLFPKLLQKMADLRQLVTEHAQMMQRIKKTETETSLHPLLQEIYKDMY
Sequence of Retinoic acid receptor RXR-alpha (Homo sapiens) (P19793 whole entry, looked up): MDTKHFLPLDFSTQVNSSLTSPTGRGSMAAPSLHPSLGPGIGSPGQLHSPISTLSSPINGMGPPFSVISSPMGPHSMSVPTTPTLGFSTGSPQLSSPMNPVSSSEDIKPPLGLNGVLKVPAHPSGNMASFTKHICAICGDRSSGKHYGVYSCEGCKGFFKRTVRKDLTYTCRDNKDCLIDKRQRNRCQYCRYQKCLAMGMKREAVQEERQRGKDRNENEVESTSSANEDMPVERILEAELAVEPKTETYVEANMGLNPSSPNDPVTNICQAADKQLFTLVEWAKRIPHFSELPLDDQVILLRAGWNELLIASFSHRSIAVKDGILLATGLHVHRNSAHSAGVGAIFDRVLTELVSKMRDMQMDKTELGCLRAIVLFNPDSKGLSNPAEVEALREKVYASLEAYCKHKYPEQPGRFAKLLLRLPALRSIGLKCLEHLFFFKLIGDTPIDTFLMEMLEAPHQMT

Consider `CCCCOCCOC(C)=O`, for which the Potency result in test [1], in test [2], in test [3], in test [4], in test [5] and in test [6] was “inactive” in each case. The Potency entry in test [8], in test [9], in test [10], in [11], in test [12] and in test [13] was “inactive” in each case. Besides, the Potency result in test [14] and in test [15] was “inactive” in each case. Moreover, the compound was called inactive in [7] and in test [16].

For the compound `CSc1nc(NC(C)C)nc(NC(C)C)n1`, the Potency entry in [17], in test [2], in test [6], in [9], in test [10] and in test [11] was “inactive” in each case. For the same compound, the Potency result in test [13], in test [14], in test [15] and in test [18] was “inactive” in each case. Moreover, the call in test [7] and in test [16] was inactive.

With `CNC(=O)Oc1cccc2c1OC(C)(C)C2`, the Potency result in test [17], in test [1], in [2], in [19], in [4] and in [6] was “inactive” in each case. Further, the Potency result in [8], in [9], in test [10], in test [11], in test [12] and in test [13] was “inactive” throughout. The Potency entry in [15] is “inactive”. The call in test [7] and in test [16] was inactive.

Regarding `[Cl-].[Cl-].[Cl-].[Fe+3]`, the Potency entry in [17], in test [2], in test [6], in test [9], in test [10] and in [11] was “inactive” throughout. The Potency entry in test [12], in test [13], in [15] and in test [18] was “inactive” throughout. Also, the result in test [16] was inactive.

Consider `N#CC(c1ccccc1)c1ccccc1`, for which the Potency result in test [17], in test [1], in [2], in test [3], in test [4] and in test [5] was “inactive” each time. For the same compound, the Potency result in [6], in [20], in [8], in [9], in test [10] and in [11] was “inactive” in each case. For the same compound, the Potency entry in test [13], in [14], in [15] and in test [18] was “inactive” in each case. Also, the call in test [7] and in test [16] was inactive.

`C=CC(Cl)CCl` (stereo unspecified): the Potency entry in [2], in [3], in test [4], in test [5], in test [6] and in test [8] was “inactive” in each case. For the same compound, the Potency entry in test [9], in test [10], in test [11], in test [13], in [14] and in test [15] was “inactive” throughout. The Potency entry in test [18] was “inactive”. Also, the compound was called inactive in test [7] and in test [16].

Regarding `CC(C)Nc1nc(Cl)nc(NC(C)C)n1`, the Potency entry in test [1], in [2], in [4], in test [6], in test [20] and in test [8] was “inactive” throughout. In addition, the Potency entry in test [9], in [10], in [11], in test [13], in test [15] and in [18] was “inactive” each time. Besides, the compound was called inactive in test [7] and in test [16].

With `CC(C)(c1ccc(OCC2CO2)cc1)c1ccc(OCC2CO2)cc1` (stereo unspecified), the Potency in [17] was 34.7 µM (active). Besides, the Potency result in test [2], in test [19], in [6], in [8], in test [9] and in [10] was “inactive” throughout. For the same compound, the Potency entry in test [11], in test [13], in [14] and in test [15] was “inactive” in each case. In addition, the call in [16] was inactive.

Take `CC(C)(C#N)N=NC(C)(C)C#N`: the Potency result in [17], in test [1], in [2], in test [4], in [6] and in [20] was “inactive” each time. For the same compound, the Potency entry in test [8], in test [9], in test [10], in [11], in test [13] and in test [14] was “inactive” throughout. In test [15], the Potency result is “inactive”. Further, the outcome in test [7] and in test [16] was inactive.

Take `CC(C)(c1ccccc1)c1ccc(O)cc1`: the Potency in test [17] was 54.5 µM (active); in [10], 43.3 µM (active) and 54.9 µM (active); in test [14] it was 60.6 µM (active). In addition, the Potency result in test [1], in [2], in test [3], in test [4], in test [5] and in test [6] was “inactive” each time. For the same compound, the Potency entry in [20], in test [8] and in [11] was “inactive” each time. Also, the outcome in [7] was inactive.
